Mot1-301 SUMO: SUMOylation pathway inhibition by Mot1-301 growth rescue; growth rescue, % at 18.8 µM; AID 2716; hit rate 1% among 320,000; S. cerevisiae Mot1-301 growth rescue, ATP luminescence, 38.5C; percent above DMSO median, 100 means doubled;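 active = every valid replicate shows activation above 250% relative to neutral control wells; inactive = the rest, any valid replicate at or below 250%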;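 note: OY570 slx delta 5 strain wells were the positive control but not used for scaling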
tim10-1 inh: growth inhibitors of tim10-1 mutant yeast | S. cerevisiae tim10-1 ts strain growth, BacTiter-Glo, 24 h | hit rate 2.2% among 330,000 | inhibition, % at 20 µM | AID 463190;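 active = inhibition of at least 40%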;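 note: mutant grown at 25 °C; 0% = DMSO wells with yeast and 100% = wells holding no yeast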
TIM10 inh: growth inhibitors of TIM10 yeast strain; S. cerevisiae TIM10 strain growth, BacTiter-Glo luminescence, 24 h; inhibition, % at 10 µM; hit rate 1.4% among 330,000;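 active = inhibition of 40% or more at the single tested concentration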;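 note: wild-type TIM10 isogenic control strain grown at permissive 25 °C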
tim23-1 inh: inhibits growth of tim23-1 mutant yeast | S. cerevisiae tim23-1 growth, BacTiter-Glo luminescence, 24 h | inhibition, % at 20 µM | hit rate 1.3% among 330,000 | AID 463212;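 active = growth inhibition of the mutant yeast at or above 50%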;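 note: temperature-sensitive mutant grown at 25 °C; plate controls were DMSO-treated mutant yeast for no effect and medium wells lacking yeast for full effect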
PfHsp90 yeast 2: inhibits growth of yeast expressing Plasmodium falciparum Hsp90. inhibition, % at 9.4 µM. hit rate 0.32% among 310,000. S. cerevisiae expressing PfHsp90, BacTiter-Glo ATP, 48 h; yeast lacking PDR1 and PDR3 efflux regulators;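 active = every replicate shows inhibition above about 80%, whatever the replicate mean, limit read from the data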;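 note: 0% = DMSO neutral controls and 100% = 20 µM radicicol positive controls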
tim10-1 conf: tim10-1 yeast growth inhibition, confirmed; shares compounds with tim10-1 inh; S. cerevisiae tim10-1 ts strain growth, BacTiter-Glo, 24 h; inhibition, % at 20 µM; hit rate 56% among 7,400; AID 463213;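 active = inhibition of yeast growth at or above a set limit in either of two repeat tests at 20 µM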;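 note: tim10-1 mutant grown at permissive 25 °C to find synthetic lethal compounds; 0% = DMSO yeast wells and 100% = medium wells without yeast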
Numbers without * were called inactive; . = no result given. A selection: hits, their analogues and other compounds. The true share with any hit is near 4.4%.

SMILES | Mot1-301 SUMO | tim10-1 inh | TIM10 inh | tim23-1 inh | PfHsp90 yeast 2 | tim10-1 conf
CCC(C)(C)n1nnnc1C(c1ccc(C)cc1)N1CCC(C)CC1 (centres undefined) | 9 | 41* | 38 | 45 | -12 | 36*
C/C(=N/NC(=O)CNS(=O)(=O)c1ccccc1)c1ccc(Br)cc1 | 4 | -10 | 3 | -9 | 9 | .
CCCCC(=O)Nc1ccc(NC(=S)NC(=O)CCCCl)cc1OC | 2 | 48* | 35 | 22 | -4 | 39*
O=C1NC(=O)N2CCSC2(Cc2ccccc2)N1 (centres undefined) | . | . | . | . | -16 | .
COc1ccc(NC(=O)c2ccc(COCC(F)(F)F)cc2)cc1OC | -12 | 7 | 6 | 5 | 15 | .
CC(C)c1ccc(S(=O)(=O)Nc2ccc(SC(F)F)cc2)cc1 | 106 | 50* | 26 | 43 | -38 | 28*
CC(C)C(=O)N1CCC2(CC1)Oc1ccc(F)cc1C(=O)C21CC(c2ccc(Cl)cc2)=NO1 (centres undefined) | -14 | 47* | -16 | 6 | . | 22
Cc1cc(C)c(C(=O)N2CCCC(N3CCN(c4cccc(C(F)(F)F)c4)CC3)C2)o1 (centres undefined) | 173 | 44* | 20 | 24 | -12 | 21
O=C(NC(=S)N1CCN(c2c(Cl)cccc2[N+](=O)[O-])CC1)c1cccs1 | -16 | 24 | 35 | 23 | -19 | .
O=C(NCc1ccccc1)c1onc(CS(=O)(=O)c2ccccn2)c1C(=O)NCc1ccccc1 | -9 | -12 | -2 | -4 | 1 | .
Clc1ccccc1OCc1nnc(-c2ccccc2Br)o1 | -20 | 49* | 36 | 48 | -19 | 34*
CSc1ccc(CCCCCCOC(=O)C(C)(C)C)cc1 | -2 | -12 | -3 | -3 | 13 | .
O=C(NCC(c1cccs1)N1CCOCC1)c1cccc([N+](=O)[O-])c1 (centres undefined) | 7 | 8 | 8 | 6 | 1 | .
O=C(C1CC1)N1CCc2[nH]c3ccccc3c2C1 | 2 | 8 | -2 | 0 | . | .
CCN(CC)C(=O)c1sc2nc(-c3cccs3)cc(-c3ccc(Cl)cc3)c2c1N | 103 | 58* | 38 | 34 | -13 | 38*
Cn1c2ccccc2c(=O)c2ccc(C#CC3(N)CCCCC3)cc21 | 6 | 45* | 27 | 33 | 6 | 36*
COc1ccc2c(c1OC)C(=O)N1C2SC(C)(C)[C@H]1C(=O)NC1CC1 (some centres undefined) | 7 | 3 | -7 | -2 | -22 | .
Nc1cccc(Nc2nc(OC(C(F)(F)F)C(F)(F)F)nc(OC(C(F)(F)F)C(F)(F)F)n2)c1 | 242 | 43* | 24 | 28 | -16 | 38*
Cc1ccc(N2C(=O)C3C4C=CC(CNC(=S)Nc5cccc(Cl)c5)(O4)C3C2=O)cc1 (centres undefined) | 112 | 44* | 36 | 30 | 105* | 50*
CCCNC(=S)Nc1ccc(Nc2ccccc2)cc1 | -2 | 42* | 1 | 25 | 5 | 24
O=C(COC(=O)c1ccc(O)cc1)NCC1COc2ccccc2O1 (centres undefined) | -23 | 2 | 0 | 10 | . | .
COc1cc2c(cc1Cl)/C(=C\CCN(C)C)c1ccccc1S2 | 0 | 40* | 17 | 17 | 13 | 30
COc1cccc(-c2nn(-c3ccccc3)cc2CN(C)C(C)c2ccncn2)c1 (centres undefined) | 190 | 44* | 16 | 33 | 8 | 22
CCOC(=O)c1ccc(NC(=S)N2CCSC2c2ccc(Br)cc2)cc1 (centres undefined) | 8 | 40* | 25 | 37 | -18 | 30
CC(C)Cn1nc(NS(=O)(=O)c2ccccc2)c2cc3ccccc3nc21 | -3 | 9 | 12 | 19 | -29 | .
SMILES | Mot1-301 SUMO | tim10-1 inh | TIM10 inh | tim23-1 inh | PfHsp90 yeast 2 | tim10-1 conf
Cc1ccnc(Nc2nc(-c3ccc(F)cc3)cs2)c1 | 22 | 42* | 31 | 47 | 0 | 14
O=c1nc(-c2ccccc2)c(-c2ccccc2)n[nH]1 | -6 | . | . | . | 7 | .
O=C(COn1nnc2ccc(Cl)cc21)NC12CC3CC(CC(C3)C1)C2 | -6 | 40* | 37 | 48 | 12 | 32*
Cc1cccc(C(=O)OCC(=O)NC(=O)NCc2ccccc2)c1 | 7 | 0 | 7 | 11 | -18 | .
COc1cc(NC(=O)Cn2cnc3c(OCc4ccccc4)ncnc32)cc(OC)c1OC | -9 | 14 | 4 | 20 | 12 | .
CCOC(=O)c1csc(N/N=C2\CCCc3ccccc32)n1 | 0 | 48* | 26 | 42 | -15 | 21
C=CCn1c(CCn2c3ccccc3c3ccccc32)n[nH]c1=S | -10 | 43* | 33 | 29 | -1 | 36*
Cc1ccc2oc(C(=O)NCc3ccc4c(c3)OCO4)c(C)c2c1 | 11 | 31 | 6 | 31 | -11 | .
COc1ccc(C(=O)O/N=C(\N)c2ccc(Cl)cc2)cc1 | 593 | 44* | 31 | 38 | -12 | 46*
Clc1ccccc1-c1ncnc2ccc(Br)cc12 | 14 | 12 | -7 | 0 | -12 | .
CCOc1ccc(-c2n[nH]c(C)c2Oc2ccc(OC)cc2)c(O)c1 | -8 | 44* | 34 | 41 | -7 | 47*
Cc1ccc2c(c1)N(C(=O)CCC(=O)NCCN1CCOCC1)CC(C)O2 (centres undefined) | -2 | -4 | -4 | -12 | 28 | .
COC(=O)C(Cc1ccccc1)NC(=O)CNC(=O)c1ccc(Br)cc1 (centres undefined) | 14 | -11 | -9 | 13 | 13 | .
Cc1cccc2c1nc(-c1ccccc1)n1cnnc21 | 7 | 40* | 0 | 26 | . | 24
CCCN(CC(=O)Nc1ccccc1C)C(=O)c1ccc(=O)n(Cc2ccccc2)n1 | 0 | 12 | 0 | 3 | -10 | .
N#Cc1ccc(/C=C/C(=O)c2ccccc2)cc1 | 15 | 48* | 34 | 23 | -15 | 43*
CCn1c(-c2ccccc2O)n[nH]c1=S | -17 | -7 | -3 | 3 | 11 | .
O=C(Nc1ccccc1OCc1ccccc1)c1ccccc1Br | -2 | -8 | -24 | 42 | 1 | .
Cc1cc(C(=O)NC2CCCN(Cc3ccc(Cl)cc3)C2)n(C)n1 (centres undefined) | 0 | 10 | 5 | 12 | 1 | .
Cc1nc(-c2ccc(S(=O)(=O)Nc3ccc(S(N)(=O)=O)cc3)cc2)co1 | -22 | -3 | -1 | -22 | 6 | .
O=C(/C=C/c1cccc([N+](=O)[O-])c1)OCC1CCCO1 (centres undefined) | -9 | 6 | -6 | 5 | 5 | .
CSc1ccc(S(=O)(=O)NCc2ccc(C)cc2)cc1 | 21 | 44* | 35 | 45 | 9 | 37*
COc1ccccc1NS(=O)(=O)c1cc(-c2cnc(C3CC3)o2)ccc1C | 118 | 45* | -2 | 45 | 5 | 12
COc1ccc(C2NC(=O)CS2)cc1OC (centres undefined) | 158 | 11 | 8 | 12 | 5 | .
C/C(CCC12CC3CC(CC(C3)C1)C2)=N\NC(N)=S | -29 | 58* | 4 | 45 | 10 | -11
